Assay results reported in PubChem BioAssay (NCATS).
Values without a mark were called inactive. Inconclusive results are not listed. A call without a number means that no potency is given here. Calls of active or inactive are those of the source. Calls follow the shape of the dose curve; as a rule, active = well fitted curve in the direction sought with a large enough effect; inconclusive = small, poorly fitted or top-dose-only effect, or another doubt; inactive = no such curve, though single readings can be large; an effect the other way counts as inactive or inconclusive.

Columns and labels:
[1] = target: Glutathione peroxidase 1 (Homo sapiens) (UniProt P07203); assay: Primary qHTS Assay for Inhibitors of Recombinant Selenoprotein Glutathione Peroxidase 1 (GPX1) (AID 1845191); also: nearly all actives have a fitted effect of over 65% in size; also: potency is read from the fitted curve at half-maximal effect
Chain of Glutathione peroxidase 1 (Homo sapiens) (P07203 whole entry, looked up): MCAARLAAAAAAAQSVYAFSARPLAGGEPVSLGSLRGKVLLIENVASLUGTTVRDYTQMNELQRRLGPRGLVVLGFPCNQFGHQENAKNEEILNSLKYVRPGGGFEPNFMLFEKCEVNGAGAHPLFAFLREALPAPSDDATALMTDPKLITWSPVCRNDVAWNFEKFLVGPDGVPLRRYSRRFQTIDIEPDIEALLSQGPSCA
In short: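 NADPH consumption tracked by fluorescence at 340/450 nm between t=0 and t=15 min, room temperature. Final mix: 10 nM GPX1, 100 nM glutathione reductase, 1 mM GSH, 0.5 mM NADPH, 0.5 mM cumene hydroperoxide, 0.01% BSA; 30 min compound–enzyme preincubation.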

[2] = target: Phospholipid hydroperoxide glutathione peroxidase GPX4 (Homo sapiens) (UniProt P36969); assay: Primary qHTS Assay for Inhibitors of Recombinant Selenoprotein Glutathione Peroxidase 4 (GPX4) (AID 1845192); also: nearly all actives have a fitted effect of over 65% in size; also: potency is read from the fitted curve at half-maximal effect; as to activity change, negative = inhibition: series mostly up to about 50 µM
Chain of Phospholipid hydroperoxide glutathione peroxidase GPX4 (Homo sapiens) (P36969 whole entry, looked up): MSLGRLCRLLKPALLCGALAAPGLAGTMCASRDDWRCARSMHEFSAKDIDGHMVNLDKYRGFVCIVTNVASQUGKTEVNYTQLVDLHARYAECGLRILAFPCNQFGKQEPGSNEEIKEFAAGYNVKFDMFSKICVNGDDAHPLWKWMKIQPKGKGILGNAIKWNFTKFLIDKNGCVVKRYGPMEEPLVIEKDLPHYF
In short: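 NADPH consumption followed by fluorescence at 340/450 nm, t=0 and after 15 min at room temperature. Reaction started with cumene hydroperoxide (0.5 mM final) after 30 min compound–GPX4 preincubation; final 200 nM GPX4, 100 nM GR, 1 mM GSH, 0.5 mM NADPH.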

[3] = target: Luciferin 4-monooxygenase (Photinus pyralis) (UniProt P08659); assay: Primary firefly luciferase (FLuc) qHTS assay for identification of artifact compounds. (AID 1845220); also: nearly all actives have a fitted effect of over 60% in size; also: potency is read from the fitted curve at half-maximal effect; as to activity change, negative = inhibition: series mostly up to about 54 µM
In short: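 Cell-free, 1536-well qHTS. Buffer pH 7.6 with 0.01% Tween-20 and 0.05% BSA; 10 uM D-luciferin, 10 uM ATP; 10 nM P. pyralis luciferase; luminescence after 5 min.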

[4] = Primary fluorescence-based thiol-reactive (MSTI) qHTS assay for identification of artifact compounds. (AID 1845221); also: nearly all actives have a fitted effect of over 65% in size; also: potency is read from the fitted curve at half-maximal effect;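 as to activity change, negative = thiol reactive: series mostly up to about 54 µM; thiol-reactive compounds lower the probe fluorescence signal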
In short: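 Thiol-reactive compounds detected by quenching of 4 uM MSTI fluorescence (525/598 nm) after 1 h room-temperature dark incubation in PBS pH 7.4, 2% DMSO. qHTS titration; percent inhibition Hill-fitted against Acetyl-MSTI/MSTI controls.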

[5] = tested on: Nanoluciferase (engineered Oplophorus gracilirostris luciferase); assay: Primary Nanoluciferase (NLuc) qHTS assay for identification of artifact compounds. (AID 1845222); also: series mostly up to about 54 µM
In short: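 Compounds are pinned into diluted (1:55) conditioned medium of NLuc-expressing S16 cells and held 15 min at room temperature protected from light. Nano-Glo substrate follows, and luminescence is read 5 min later.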

CC(=O)OCC(=O)[C@@]12OC3(CCCC3)O[C@@H]1C[C@H]1[C@@H]3CCC4=CC(=O)C=C[C@]4(C)[C@@]3(F)[C@@H](O)C[C@@]12C
Potency [1]: inactive | Potency [2]: inactive

C[C@@H]1[C@H](O)[C@@H](C)/C=C/C=C\C=C\C=C\C=C\C=C\C=C\[C@H](O[C@@H]2O[C@H](C)[C@@H](O)[C@H](N)[C@@H]2O)C[C@@H]2O[C@](O)(C[C@@H](O)C[C@@H](O)[C@H](O)CC[C@@H](O)C[C@@H](O)CC(=O)O[C@H]1C)C[C@H](O)[C@H]2C(=O)O (stereo in doubt)
Potency [1]: inactive | Potency [2]: inactive

CC[C@@H](C(=O)O)[C@@H]1O[C@@H]([C@@H](C)[C@H](O)[C@H](C)C(=O)[C@H](CC)[C@H]2O[C@]3(C=C[C@@H](O)[C@]4(CC[C@@](C)([C@H]5CC[C@](O)(CC)[C@H](C)O5)O4)O3)[C@H](C)C[C@@H]2C)[C@@H](C)C[C@@H]1C
Potency [1]: inactive

CC1CCC2(C)C(CC(O)C(O)C23CO3)C1(C)CCC1=CC(O)OC1=O (stereo unspecified)
Potency [1]: inactive | Potency [2]: inactive | Potency [3]: inactive | Potency [4]: inactive | Potency [5]: inactive

CC(=O)OC(C)OC(=O)C(C)c1ccc(-c2ccccc2)c(F)c1 (stereo unspecified)
Potency [1]: inactive | Potency [2]: inactive

CC[N+](CC)(CC)CCC(O)(c1ccccc1)C1CCCCC1 (stereo unspecified)
Potency [1]: inactive | Potency [2]: inactive

O=C(/C=C/c1c(C(=O)O)[nH]c2cc(Cl)cc(Cl)c12)Nc1ccccc1
Potency [1]: inactive | Potency [2]: inactive | Potency [3]: inactive | Potency [4]: inactive

CC[C@@H](C(=O)[C@@H](C)[C@@H](O)[C@H](C)CCc1ccc(C)c(O)c1C(=O)O)[C@H]1O[C@](CC)([C@H]2CC[C@](O)(CC)[C@H](C)O2)C[C@@H]1C
Potency [1]: inactive | Potency [2]: 4.47 µM (active)

CCCCCCc1cccc(NC(=O)[C@H](N)CCP(=O)(O)O)c1
Potency [1]: inactive | Potency [2]: inactive | activity change, negative = inhibition [3]: 2.4% [at 11.6 µM] | activity change, negative = thiol reactive [4]: 1.56% [at 11.5 µM] | activity, negative = inhibition [5]: 4.9% [at 11.6 µM]

CCCCC(CC)COC(=O)CC(C(=O)OCC(CC)CCCC)S(=O)(=O)O (stereo unspecified)
Potency [1]: inactive

CC(=O)N[C@H]1[C@H](O[C@H]2CC[C@@]3(C)C(CC[C@]4(C)C3CC=C3C5CC(C)(C)CC[C@]5(C(=O)O)[C@H](O[C@@H]5O[C@H](CO)[C@@H](O)[C@H](O)[C@H]5O)C[C@]34C)C2(C)C)O[C@H](CO[C@@H]2OC[C@H](O)[C@H](O)[C@H]2O[C@@H]2OC[C@@H](O)[C@H](O)[C@H]2O)[C@@H](O)[C@@H]1O (stereo partly specified)
Potency [1]: inactive | Potency [2]: inactive | activity change, negative = inhibition [3]: 2.58% [at 11.6 µM] | activity change, negative = thiol reactive [4]: -21.6% [at 11.5 µM] | activity, negative = inhibition [5]: -3.44% [at 11.6 µM]

CC(=O)N(CC(C)C(=O)O)c1c(I)cc(I)c(N)c1I (stereo unspecified)
Potency [1]: inactive | Potency [2]: inactive

NCc1ccccc1CC(=O)N[C@@H]1C(=O)N2C(C(=O)O)=C(CSc3nnnn3CC(=O)O)CS[C@H]12
Potency [1]: 5.08 µM (active) | Potency [2]: 15.8 µM (active)

CC(Oc1ccccc1)C(=O)N[C@@H]1C(=O)N2[C@@H]1SC(C)(C)[C@@H]2C(=O)O (stereo partly specified)
Potency [1]: inactive | Potency [2]: inactive

C/C=C/C=C/C(CC(=O)O)Nc1ccc(C=O)cc1 (stereo unspecified)
Potency [1]: inactive | Potency [2]: inactive | Potency [3]: 23.9 µM (active) | Potency [4]: 4.74 µM (active)

OC[C@H]1O[C@@H](Oc2ccc(O)c3cccc(O)c23)[C@H](O)[C@@H](O)[C@@H]1O
Potency [1]: inactive | Potency [2]: inactive | Potency [3]: inactive | Potency [4]: 0.927 µM (active)

CCOC(=O)O[C@]1(C(=O)COC(=O)CC)CC[C@H]2[C@@H]3CCC4=CC(=O)C=C[C@]4(C)[C@H]3[C@@H](O)C[C@@]21C
Potency [1]: inactive

C/C=C/C1=CC2=CC(=O)C(C)(O)C(OC(=O)c3c(C)cc(O)cc3O)C2CO1 (stereo unspecified)
Potency [1]: inactive | Potency [2]: inactive | Potency [3]: inactive | Potency [4]: inactive | Potency [5]: inactive

C=C(C)[C@H]1C[C@@H](O)C(=C)CC[C@@H](O)C(=C)[C@@H](O)C1
Potency [1]: inactive | Potency [2]: inactive | Potency [3]: inactive | Potency [4]: 11.9 µM (active)

CC1=C2C3OC(=O)C(C)C3(O)CCC2(C)CCC1=O (stereo unspecified)
Potency [1]: inactive | Potency [2]: inactive | Potency [3]: inactive | Potency [4]: 23.8 µM (active) | Potency [5]: inactive

CC(=O)Oc1c(C)cc(OCC(O)CNC(C)C)c(C)c1C (stereo unspecified)
Potency [1]: inactive | Potency [2]: inactive

C=C1CCC2C(C)(COC3OC(COC(=O)CC(=O)O)C(O)C(O)C3O)CCCC2(C)C1CCC1=CCOC1=O (stereo unspecified)
Potency [1]: inactive | Potency [2]: inactive | Potency [3]: inactive | Potency [4]: inactive | Potency [5]: inactive

COC(=O)C1=COC(O[C@@H]2O[C@H](CO)[C@@H](O)[C@H](O)[C@H]2O)/C(=C\COC(=O)c2ccc(OC3OC(CO)C(O)C(O)C3O)c(OC)c2)C1CC(=O)OCCc1ccc(O)cc1 (stereo partly specified)
Potency [1]: inactive | Potency [2]: inactive | outcome [3]: inactive [at 11.6 µM] | activity change, negative = thiol reactive [4]: 1.89% [at 11.5 µM]

C=C/C=C/[C@@H]1OC[C@H](/C=C/C=C/C)[C@H]1O
Potency [1]: inactive | Potency [2]: inactive | Potency [3]: inactive | Potency [4]: inactive | Potency [5]: inactive
